Laboratory results published in PubChem BioAssay (Tox21).
Unmarked numbers belong to inactive results. Results filed as inconclusive are left out. Entries that show only a call come without a potency. Calls of active or inactive are those of the source. Unless noted, calls follow the shape of the dose curve; as a rule, active = well fitted curve in the direction sought with a large enough effect in the repeat runs; inconclusive = weak or mixed curves; inactive = no such curve, though single readings can be large; an effect the other way counts as inactive or inconclusive.

Key:
[1] = qHTS assay to identify small molecule agonists of the estrogen receptor alpha (ER-alpha) signaling pathway in the presence of an antagonist - cell viability counter screen (AID 1259386);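 also: series mostly up to about 92 µM; cells exposed to compounds for 22 h at 37 °C before the viability read; nearly all actives have a fitted effect of over 30% in size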
How it was run: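 ICI-182,780 at 10.0nM final accompanies the compound titration (15 concentrations, 22hr, 37C) on VM7Luc4E2 cells. The CellTiter-Fluor fluorescence readout runs in the same wells as the luciferase assay.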

[2] = qHTS assay to identify small molecule antagonists of the progesterone receptor (PR) signaling pathway - cell viability counter screen (AID 1346798); also: series mostly up to about 92 µM; nearly all actives have a fitted effect of over 50% in size
How it was run: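 Same-well multiplex: after 16 hr at 37C with compound and R5020 stimulation, HEK293T cells carrying a UAS-bla reporter received LiveBLAzer substrate (2 hr RT), then CellTiter-Glo (30 min RT) for luminescent viability.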

[3] = qHTS assay to identify small molecule antagonists of the TGF-beta/Smad signaling pathway - cell viability counter screen (AID 1346824); also: nearly all actives have a fitted effect of over 50% in size
How it was run: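 Cytotoxicity counter-screen run in the same wells as the beta-lactamase Smad reporter read: CellTiter-Glo luminescence after 30 min at room temperature. HEK 293T SBE-bla cells had 5 hr compound exposure at 37 C with TGF-beta1 (0.25 ng/mL stock).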

[4] = qHTS assay to identify small molecule agonists of the TGF-beta/Smad signaling pathway - cell viability counter screen (AID 1346829); also: top concentration of the series differs between compounds; nearly all actives have a fitted effect of over 45% in size
How it was run: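 Here the cytotoxicity of library compounds is measured in SBE-bla HEK 293T cells treated for 5 hr, using CellTiter-Glo added to wells already read for the beta-lactamase reporter.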

[5] = qHTS assay to identify small molecule agonists of the TGF-beta/Smad signaling pathway (AID 1346859; active = well fitted activation curve with a large enough effect in the signal ratio in the repeat runs, not every such curve was filed as active; the % refers to the signal ratio; also: series mostly up to about 77 µM)
How it was run: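 Smad-responsive beta-lactamase reporter cells (HEK 293T) received compounds from DMSO stocks after overnight attachment, were incubated 5 hr, then treated 2 hr with FRET substrate before dual-emission fluorescence measurement (405 nm excitation).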

[6] = biological target: Thyrotropin-releasing hormone receptor (Homo sapiens) (UniProt P34981); assay: qHTS assay to identify small molecule antagonists of the thyrotropin-releasing hormone receptor (TRHR) signaling pathway (AID 1346877; active = well fitted inhibition curve with a large enough effect in the repeat runs, not every such curve was filed as active; also: series mostly up to about 51 µM)
Chain of Thyrotropin-releasing hormone receptor (Homo sapiens) (P34981 whole entry, looked up): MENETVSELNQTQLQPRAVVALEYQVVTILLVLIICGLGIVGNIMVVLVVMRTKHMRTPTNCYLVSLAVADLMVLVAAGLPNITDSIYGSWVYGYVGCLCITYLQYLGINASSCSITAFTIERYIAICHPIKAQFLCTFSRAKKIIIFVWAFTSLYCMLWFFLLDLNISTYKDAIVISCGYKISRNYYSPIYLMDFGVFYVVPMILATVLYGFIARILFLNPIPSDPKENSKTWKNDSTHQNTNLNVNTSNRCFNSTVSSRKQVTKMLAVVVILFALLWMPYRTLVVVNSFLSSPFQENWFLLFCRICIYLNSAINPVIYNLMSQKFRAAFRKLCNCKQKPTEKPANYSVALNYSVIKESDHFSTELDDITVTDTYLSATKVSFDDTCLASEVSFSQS
How it was run: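 Screening used HEK293 cells engineered with TRHR, with a brief 5 min room-temperature compound exposure preceding addition of TRH to 1 nM. The read-out was kinetic calcium-dye fluorescence, concentration-response from 15 doses in triplicate.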

[7] = biological target: Thyrotropin-releasing hormone receptor (Homo sapiens) (UniProt P34981); assay: qHTS assay to identify small molecule agonists of the thyrotropin-releasing hormone receptor (TRHR) signaling pathway (AID 1346891; calls by dose curve;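 also: HEK293 cells expressing TRHR with calcium dye readout; series mostly up to about 58 µM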)
How it was run: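 Agonist-mode calcium mobilisation screen: TRHR-transfected HEK293 cells cultured overnight (18 h), dye-loaded for 2 h at 37 °C, exposed to compounds, and monitored by fluorescence for 3 min.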

[8] = Human pregnane X receptor (PXR) small molecule agonists, qHTS cell viability counter screen (AID 1346977); also: nearly all actives have a fitted effect of over 50% in size; also: potency is read from the fitted curve at half-maximal effect
How it was run: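 Measures live-cell protease fluorescence (CellTiter-Fluor) in PXR-Luc HepG2 cells treated 24hr with compounds at 37C. Cells had 5hr to attach before pin transfer of DMSO solutions.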

[9] = Caspase-3/7 induction in HepG2 cells by small molecules, qHTS assay (AID 1346978); also: nearly all actives have a fitted effect of over 15% in size
How it was run: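 Caspase-3/7 induction was measured by Caspase-Glo 3/7 luminescence (30 min, room temperature) after a 17 hr compound exposure of wild-type HepG2 cells seeded at 2,000 per well and pre-incubated 5 hr.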

[10] = Caspase-3/7 induction in CHO-K1 cells by small molecules, qHTS cell viability counter screen (AID 1346979); also: nearly all actives have a fitted effect of over 35% in size
How it was run: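 In the same wells as the caspase read, viability of compound-treated wild-type CHO-K1 cells was assessed using CellTiter-Fluor, added after 16hr at 37C and measured by fluorescence following 1hr further incubation.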

[11] = Caspase-3/7 induction in HepG2 cells by small molecules, qHTS cell viability counter screen (AID 1346981); also: series mostly up to about 92 µM; nearly all actives have a fitted effect of over 30% in size
How it was run: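 Multiplexed with the caspase-3/7 assay: HepG2 cells, 16 hr compound treatment, CellTiter-Fluor viability detection by fluorescence.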

[12] = biological target: Progesterone receptor (Homo sapiens) (UniProt P06401); assay: qHTS assay to identify small molecule antagonists of the progesterone receptor (PR) signaling pathway (AID 1346795; active = well fitted inhibition curve with a large enough effect in the signal ratio in the repeat runs, not every such curve was filed as active; the % refers to the signal ratio)
Chain of Progesterone receptor (Homo sapiens) (P06401 whole entry, looked up): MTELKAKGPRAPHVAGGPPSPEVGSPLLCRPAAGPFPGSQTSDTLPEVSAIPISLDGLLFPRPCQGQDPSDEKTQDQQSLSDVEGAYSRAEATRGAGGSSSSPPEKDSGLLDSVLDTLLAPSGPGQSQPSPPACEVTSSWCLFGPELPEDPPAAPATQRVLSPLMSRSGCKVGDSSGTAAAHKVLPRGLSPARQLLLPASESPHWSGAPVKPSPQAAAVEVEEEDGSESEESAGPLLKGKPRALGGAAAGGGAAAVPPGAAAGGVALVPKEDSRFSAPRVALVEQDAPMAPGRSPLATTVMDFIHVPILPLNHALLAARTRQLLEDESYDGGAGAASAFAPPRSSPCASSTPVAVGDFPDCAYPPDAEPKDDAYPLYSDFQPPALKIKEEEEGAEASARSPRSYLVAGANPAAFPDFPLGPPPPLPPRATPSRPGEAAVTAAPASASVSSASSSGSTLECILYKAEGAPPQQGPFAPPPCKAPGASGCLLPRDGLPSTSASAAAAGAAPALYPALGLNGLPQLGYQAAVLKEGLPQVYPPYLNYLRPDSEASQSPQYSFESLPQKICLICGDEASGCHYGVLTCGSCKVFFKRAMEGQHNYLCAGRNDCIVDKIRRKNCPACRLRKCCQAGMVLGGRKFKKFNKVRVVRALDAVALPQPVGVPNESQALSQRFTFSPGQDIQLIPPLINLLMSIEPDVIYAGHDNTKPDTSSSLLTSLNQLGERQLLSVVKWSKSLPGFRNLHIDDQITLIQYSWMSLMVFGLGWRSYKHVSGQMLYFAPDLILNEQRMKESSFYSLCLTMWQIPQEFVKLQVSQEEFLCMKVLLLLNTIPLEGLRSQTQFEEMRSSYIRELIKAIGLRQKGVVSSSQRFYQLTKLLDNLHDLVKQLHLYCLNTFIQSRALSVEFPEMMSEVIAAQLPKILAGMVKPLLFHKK
How it was run: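 HEK293T PR-UAS-bla reporter cells in charcoal-stripped serum (2%) received compound after a 6 hr settling period, followed by R5020 agonist at 1 nM final; 16 hr incubation preceded the FRET substrate step and fluorescence measurement.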

[13] = Caspase-3/7 induction in CHO-K1 cells by small molecules, qHTS assay (AID 1346980); also: nearly all actives have a fitted effect of over 15% in size
How it was run: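 Luminescent Caspase-Glo 3/7 read (30min, room temperature) quantified apoptosis induction. Cells were wild-type CHO-K1, treated with compound for 17hr at 37 C and 5% CO2.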

[14] = biological target: Nuclear receptor subfamily 1 group I member 2 (Homo sapiens) (UniProt O75469); assay: Human pregnane X receptor (PXR) small molecule agonists, qHTS assay (AID 1346982); also: nearly all actives have a fitted effect of over 35% in size; also: potency is read from the fitted curve at half-maximal effect
Chain of Nuclear receptor subfamily 1 group I member 2 (Homo sapiens) (O75469 whole entry, looked up): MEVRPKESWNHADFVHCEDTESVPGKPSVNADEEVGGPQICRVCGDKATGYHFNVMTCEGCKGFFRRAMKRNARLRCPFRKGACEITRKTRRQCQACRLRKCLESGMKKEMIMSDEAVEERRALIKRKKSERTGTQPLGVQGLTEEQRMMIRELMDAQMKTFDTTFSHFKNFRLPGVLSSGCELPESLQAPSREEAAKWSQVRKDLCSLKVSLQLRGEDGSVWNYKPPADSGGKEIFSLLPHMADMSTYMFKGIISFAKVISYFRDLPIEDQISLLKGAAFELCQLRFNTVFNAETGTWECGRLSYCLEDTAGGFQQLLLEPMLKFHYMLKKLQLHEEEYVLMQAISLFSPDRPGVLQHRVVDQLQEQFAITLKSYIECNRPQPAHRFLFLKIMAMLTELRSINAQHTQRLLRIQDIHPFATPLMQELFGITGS
How it was run: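 We seeded PXR-Luc HepG2 cells in assay medium containing 5% charcoal-stripped FBS, added compounds 5 hr later, incubated 24 hr, and read luminescence with ONE-Glo reagent.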

[15] = biological target: Nuclear receptor subfamily 1 group I member 2 (Rattus norvegicus) (UniProt Q9R1A7); assay: Rat pregnane X receptor (rPXR) activation by small molecules, qHTS assay (AID 1346983); conditions: rPXR luciferase reporter cells, One-Glo luminescence, 24 h; max activation: hits give high values; also: nearly all actives have a fitted effect of over 20% in size
Chain of Nuclear receptor subfamily 1 group I member 2 (Rattus norvegicus) (Q9R1A7 whole entry, looked up): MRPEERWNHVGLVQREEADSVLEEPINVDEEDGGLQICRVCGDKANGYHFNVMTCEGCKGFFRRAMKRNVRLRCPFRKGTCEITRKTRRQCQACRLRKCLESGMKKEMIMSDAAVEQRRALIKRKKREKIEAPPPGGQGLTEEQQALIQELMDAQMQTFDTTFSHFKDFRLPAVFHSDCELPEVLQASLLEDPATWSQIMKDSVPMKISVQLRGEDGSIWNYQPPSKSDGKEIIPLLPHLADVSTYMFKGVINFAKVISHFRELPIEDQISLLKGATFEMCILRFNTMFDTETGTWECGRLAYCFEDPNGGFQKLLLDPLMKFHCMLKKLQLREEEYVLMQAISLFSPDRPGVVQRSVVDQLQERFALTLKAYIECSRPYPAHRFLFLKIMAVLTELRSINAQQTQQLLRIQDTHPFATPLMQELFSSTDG
How it was run: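 Luminescent readout (One-Glo luciferase, 30 min room temperature) followed 24 hr compound treatment at 37 C of rPXR cells plated 2,000 per well and preincubated 5hr; qHTS format with compounds delivered in DMSO.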

[16] = biological target: Nuclear receptor subfamily 1 group I member 2 (Homo sapiens) (UniProt O75469); assay: CYP3A4 induction through human pregnane X receptor (PXR) by small molecules, qHTS assay (AID 1346984); also: nearly all actives have a fitted effect of over 40% in size; also: potency is read from the fitted curve at half-maximal effect
How it was run: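 qHTS, concentration-response format: HepG2 DPX-2 line, PXR/CYP3A4-luc. Exposure 24 h, 37C. Substrate Luciferin-IPA 3uM final, 3 h. Detection One-Glo, 30 min RT.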

[17] = biological target: Nuclear receptor subfamily 1 group I member 2 (Homo sapiens) (UniProt O75469); assay: Human pregnane X receptor (PXR) activation by small molecules, qHTS assay (AID 1346985); also: nearly all actives have a fitted effect of over 40% in size
How it was run: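 DPX-2 cells (HepG2 co-transfected with a PXR response element and a CYP3A4-promoter luciferase construct) were seeded at 2,000 per well, rested 5 hr at 37C, then exposed to DMSO-dissolved compounds for 24 hr. Activation was read as luciferase luminescence.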

[18] = biological target: Progesterone receptor (Homo sapiens) (UniProt P06401); assay: qHTS assay to identify small molecule agonists of the progesterone receptor (PR) signaling pathway (AID 1346784; calls by dose curve; also: nearly all actives have a fitted effect of over 30% in size)
How it was run: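 Agonist mode, quantitative HTS format in a HEK 293T line expressing a UAS-controlled beta-lactamase reporter; 16 hr compound exposure at 37C in 2% charcoal-stripped FBS, then LiveBLAzer B/G FRET fluorescence.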

[19] = qHTS assay to identify small molecule agonists of the progesterone receptor (PR) signaling pathway - cell viability counter screen (AID 1346799; calls by dose curve; also: nearly all actives have a fitted effect of over 45% in size)
How it was run: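 Counter screen for cytotoxicity: compound-treated PR-UAS-bla HEK293T cells (16 hr, 37C, 5% CO2) were assayed with CellTiter-Glo, luminescence measured after 30 min at room temperature.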

SMILES | Potency [1] | Potency [2] | outcome [3] | outcome [4] | outcome [5] | outcome [6] | outcome [7] | Potency [8] | Potency [9] | Potency [10] | Potency [11] | Potency [12] | Potency [13] | Potency [14] | max activation [15] [%] | Potency [16] | Potency [17] | Potency [18] | Potency [19]
CO[C@@H]1[C@@H](O[C@@H]2O[C@H](C)[C@@H](O[C@H]3C[C@@](C)(O)[C@@H](O)[C@H](C)O3)[C@H](N(C)C)[C@H]2O)[C@@H](CC=O)C[C@@H](C)[C@@H](O[C@@H]2CC[C@H](N(C)C)[C@@H](C)O2)/C=C/C=C/C[C@@H](C)OC(=O)C[C@H]1OC(C)=O | inactive | inactive | inactive | inactive | inactive | inactive | inactive | 26.6 µM (active) | inactive | inactive | inactive | – | – | – | – | – | – | – | –
COc1cc(C)c(Cc2cnc(N)nc2N)cc1OC | inactive | inactive | inactive | – | inactive | inactive | inactive | inactive | inactive | inactive | inactive | inactive | inactive | inactive | -0.291 | inactive | inactive | – | –
O=C(O)c1cc(C(=O)O)c(C(=O)O)cc1C(=O)O | inactive | inactive | inactive | inactive | – | – | – | inactive | inactive | – | inactive | inactive | inactive | inactive | – | – | – | – | –
Clc1cc(Cl)c2c(c1)N=C1CCCCCN1C2 | – | inactive | inactive | inactive | – | inactive | inactive | – | inactive | – | inactive | – | inactive | 29.8 µM (active) | – | – | – | inactive | inactive
CCOc1ccc(NC(C)=O)cc1N | inactive | – | – | – | inactive | – | – | inactive | – | inactive | inactive | – | – | 31.1 µM (active) | – | – | – | inactive | inactive
COc1ccc(/C=C/S(=O)(=O)NC(=O)c2ccc(C)cc2Cl)cc1 | – | – | inactive | inactive | inactive | inactive | inactive | inactive | – | inactive | inactive | – | – | 27.3 µM (active) | – | – | – | inactive | –
C[C@]12CCC(=O)C=C1[C@@H]1C[C@@H]1[C@H]1[C@@H]3[C@@H]4C[C@@H]4[C@@]4(CCC(=O)O4)[C@@]3(C)CC[C@@H]12 | inactive | inactive | inactive | – | – | inactive | inactive | inactive | inactive | – | inactive | – | inactive | inactive | – | 11.2 µM (active) | – | – | –
O=C(Nc1ccccc1)c1cc([N+](=O)[O-])ccc1Cl | inactive | inactive | inactive | inactive | – | inactive | inactive | – | inactive | – | inactive | – | inactive | 61.1 µM (active) | – | – | – | – | inactive
N#Cc1ccc(CC(=O)c2cccc(C(F)(F)F)c2)cc1 | inactive | – | – | inactive | inactive | inactive | inactive | inactive | inactive | inactive | inactive | – | inactive | – | – | – | – | inactive | –
